Data published in the supplement of paper PMC4466140.

Columns and labels:
Test in all cases: SPOT peptide array binding signal intensity (averaged, normalized) (arbitrary units (background-subtracted, floor 0; scale differs between SH3 domains)); higher = stronger binding of the SH3 domain to the peptide
AgAbp1 = molecular target: AgAbp1
Method in brief: (§1)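 Detection of bound protein relied on anti-GST antibody, an HRP anti-mouse secondary and luminol, with imaging and quantification in Genespotter. The bound protein was GST-fused SH3 domains from four yeast species, incubated at 10 μg/ml overnight at 4°C in TBS-based blocking buffer on cellulose membranes carrying synthetic 15-mer peptides with cysteines replaced by serines. Binding signal is normalized, background-subtracted spot intensity averaged over replicates, in arbitrary units that differ between domains.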

AgBbc1 = molecular target: AgBbc1
Method in brief: as §1

AgBem1-D1 = molecular target: AgBem1-D1
Method in brief: as §1

AgBzz1-D1 = molecular target: AgBzz1-D1
Method in brief: as §1

AgBzz1-D2 = molecular target: AgBzz1-D2
Method in brief: as §1

AgCyk3 = molecular target: AgCyk3
Method in brief: as §1

AgFus1 = molecular target: AgFus1
Method in brief: as §1

AgHof1 = molecular target: AgHof1
Method in brief: as §1

AgHse1 = molecular target: AgHse1
Method in brief: as §1

AgLsb1 = molecular target: AgLsb1
Method in brief: as §1

AgLsb4 = molecular target: AgLsb4
Method in brief: as §1

AgMyo5 = molecular target: AgMyo5
Method in brief: as §1

AgNbp2 = molecular target: AgNbp2
Method in brief: as §1

AgRvs167 = molecular target: AgRvs167
Method in brief: as §1

AgSho1 = molecular target: AgSho1
Method in brief: as §1

AgSla1-D1-D2 = molecular target: AgSla1-D1-D2
Method in brief: as §1

AgSla1-D3 = molecular target: AgSla1-D3
Method in brief: as §1

CaAbp1-D1 = molecular target: CaAbp1-D1
Method in brief: as §1

CaAbp1-D2 = molecular target: CaAbp1-D2
Method in brief: as §1

CaBbc1 = molecular target: CaBbc1
Method in brief: as §1

CaBem1-D1 = molecular target: CaBem1-D1
Method in brief: as §1

CaBzz1-D1 = molecular target: CaBzz1-D1
Method in brief: as §1

CaBzz1-D2 = molecular target: CaBzz1-D2
Method in brief: as §1

CaCyk3 = molecular target: CaCyk3
Method in brief: as §1

CaFus1 = molecular target: CaFus1
Method in brief: as §1

CaHof1 = molecular target: CaHof1
Method in brief: as §1

CaHse1 = molecular target: CaHse1
Method in brief: as §1

CaLsb1 = molecular target: CaLsb1
Method in brief: as §1

CaLsb4 = molecular target: CaLsb4
Method in brief: as §1

CaMyo5 = molecular target: CaMyo5
Method in brief: as §1

CaNbp2 = molecular target: CaNbp2
Method in brief: as §1

CaRvs167 = molecular target: CaRvs167
Method in brief: as §1

CaRvs167-3 = molecular target: CaRvs167-3
Method in brief: as §1

CaSho1 = molecular target: CaSho1
Method in brief: as §1

CaSla1-D1-D2 = molecular target: CaSla1-D1-D2
Method in brief: as §1

CaSla1-D3 = molecular target: CaSla1-D3
Method in brief: as §1

ScAbp1 = molecular target: ScAbp1
Method in brief: as §1

ScBbc1 = molecular target: ScBbc1
Method in brief: as §1

ScBem1-D1 = molecular target: ScBem1-D1
Method in brief: as §1

ScBzz1-D1 = molecular target: ScBzz1-D1
Method in brief: as §1

ScBzz1-D2 = molecular target: ScBzz1-D2
Method in brief: as §1

ScCyk3 = molecular target: ScCyk3
Method in brief: as §1

ScFus1 = molecular target: ScFus1
Method in brief: as §1

ScHof1 = molecular target: ScHof1
Method in brief: as §1

ScHse1 = molecular target: ScHse1
Method in brief: as §1

ScLsb1 = molecular target: ScLsb1
Method in brief: as §1

ScLsb2 = molecular target: ScLsb2
Method in brief: as §1

ScLsb3 = molecular target: ScLsb3
Method in brief: as §1

ScLsb4 = molecular target: ScLsb4
Method in brief: as §1

ScMyo3 = molecular target: ScMyo3
Method in brief: as §1

ScMyo5 = molecular target: ScMyo5
Method in brief: as §1

ScNbp2 = molecular target: ScNbp2
Method in brief: as §1

ScPex13 = molecular target: ScPex13
Method in brief: as §1

ScRvs167 = molecular target: ScRvs167
Method in brief: as §1

ScSho1 = molecular target: ScSho1
Method in brief: as §1

ScSla1-D1-D2 = molecular target: ScSla1-D1-D2
Method in brief: as §1

ScSla1-D3 = molecular target: ScSla1-D3
Method in brief: as §1

SpAbp1-D1 = molecular target: SpAbp1-D1
Method in brief: as §1

SpBbc1 = molecular target: SpBbc1
Method in brief: as §1

SpBzz1-D1 = molecular target: SpBzz1-D1
Method in brief: as §1

SpBzz1-D2 = molecular target: SpBzz1-D2
Method in brief: as §1

SpCyk3 = molecular target: SpCyk3
Method in brief: as §1

SpHof1 = molecular target: SpHof1
Method in brief: as §1

SpHof1-2 = molecular target: SpHof1-2
Method in brief: as §1

SpHof1-3 = molecular target: SpHof1-3
Method in brief: as §1

SpHse1 = molecular target: SpHse1
Method in brief: as §1

SpLsb1 = molecular target: SpLsb1
Method in brief: as §1

SpLsb4 = molecular target: SpLsb4
Method in brief: as §1

SpMyo1 = molecular target: SpMyo1
Method in brief: as §1

SpNbp2 = molecular target: SpNbp2
Method in brief: as §1

SpPex13 = molecular target: SpPex13
Method in brief: as §1

SpRvs167 = molecular target: SpRvs167
Method in brief: as §1

SpSla1-D1-D2 = molecular target: SpSla1-D1-D2
Method in brief: as §1

SpSla1-D3 = molecular target: SpSla1-D3
Method in brief: as §1

B1: unnamed (peptide)
chain: LYEAMPPTLPHRDWK
SPOT peptide array binding signal intensity (AgAbp1): 1
SPOT peptide array binding signal intensity (AgBbc1): 2.5
SPOT peptide array binding signal intensity (AgBem1-D1): 13.5
SPOT peptide array binding signal intensity (AgBzz1-D1): ≤ 0
SPOT peptide array binding signal intensity (AgBzz1-D2): ≤ 0
SPOT peptide array binding signal intensity (AgCyk3): 2
SPOT peptide array binding signal intensity (AgFus1): 33
SPOT peptide array binding signal intensity (AgHof1): 0.5
SPOT peptide array binding signal intensity (AgHse1): 50
SPOT peptide array binding signal intensity (AgLsb1): 30.5
SPOT peptide array binding signal intensity (AgLsb4): 518
SPOT peptide array binding signal intensity (AgMyo5): 0.5
SPOT peptide array binding signal intensity (AgNbp2): 154
SPOT peptide array binding signal intensity (AgRvs167): 30.2
SPOT peptide array binding signal intensity (AgSho1): 26.5
SPOT peptide array binding signal intensity (AgSla1-D1-D2): ≤ 0
SPOT peptide array binding signal intensity (AgSla1-D3): ≤ 0
SPOT peptide array binding signal intensity (CaAbp1-D1): 8
SPOT peptide array binding signal intensity (CaAbp1-D2): 1.5
SPOT peptide array binding signal intensity (CaBbc1): 16.5
SPOT peptide array binding signal intensity (CaBem1-D1): 16
SPOT peptide array binding signal intensity (CaBzz1-D1): 50.5
SPOT peptide array binding signal intensity (CaBzz1-D2): 27.2
SPOT peptide array binding signal intensity (CaCyk3): ≤ 0
SPOT peptide array binding signal intensity (CaFus1): 327
SPOT peptide array binding signal intensity (CaHof1): 0.5
SPOT peptide array binding signal intensity (CaHse1): 150
SPOT peptide array binding signal intensity (CaLsb1): 0.5
SPOT peptide array binding signal intensity (CaLsb4): 806
SPOT peptide array binding signal intensity (CaMyo5): 12
SPOT peptide array binding signal intensity (CaNbp2): 141
SPOT peptide array binding signal intensity (CaRvs167): 195
SPOT peptide array binding signal intensity (CaRvs167-3): 6
SPOT peptide array binding signal intensity (CaSho1): 130
SPOT peptide array binding signal intensity (CaSla1-D1-D2): 25.5
SPOT peptide array binding signal intensity (CaSla1-D3): 60.5
SPOT peptide array binding signal intensity (ScAbp1): ≤ 0
SPOT peptide array binding signal intensity (ScBbc1): ≤ 0
SPOT peptide array binding signal intensity (ScBem1-D1): ≤ 0
SPOT peptide array binding signal intensity (ScBzz1-D1): ≤ 0
SPOT peptide array binding signal intensity (ScBzz1-D2): 21
SPOT peptide array binding signal intensity (ScCyk3): 3
SPOT peptide array binding signal intensity (ScFus1): 95.5
SPOT peptide array binding signal intensity (ScHof1): 4.5
SPOT peptide array binding signal intensity (ScHse1): 15
SPOT peptide array binding signal intensity (ScLsb1): 13
SPOT peptide array binding signal intensity (ScLsb2): 2
SPOT peptide array binding signal intensity (ScLsb3): 736
SPOT peptide array binding signal intensity (ScLsb4): 636
SPOT peptide array binding signal intensity (ScMyo3): 19.5
SPOT peptide array binding signal intensity (ScMyo5): 0.5
SPOT peptide array binding signal intensity (ScNbp2): 252
SPOT peptide array binding signal intensity (ScPex13): 807
SPOT peptide array binding signal intensity (ScRvs167): 374
SPOT peptide array binding signal intensity (ScSho1): 257
SPOT peptide array binding signal intensity (ScSla1-D1-D2): 46
SPOT peptide array binding signal intensity (ScSla1-D3): 85.5
SPOT peptide array binding signal intensity (SpAbp1-D1): ≤ 0
SPOT peptide array binding signal intensity (SpBbc1): 2
SPOT peptide array binding signal intensity (SpBzz1-D1): 67
SPOT peptide array binding signal intensity (SpBzz1-D2): 0.5
SPOT peptide array binding signal intensity (SpCyk3): 3
SPOT peptide array binding signal intensity (SpHof1): 2
SPOT peptide array binding signal intensity (SpHof1-2): 2
SPOT peptide array binding signal intensity (SpHof1-3): 0.5
SPOT peptide array binding signal intensity (SpHse1): 78.5
SPOT peptide array binding signal intensity (SpLsb1): 2.25
SPOT peptide array binding signal intensity (SpLsb4): 1290
SPOT peptide array binding signal intensity (SpMyo1): 32.5
SPOT peptide array binding signal intensity (SpNbp2): 22.5
SPOT peptide array binding signal intensity (SpPex13): 38.5
SPOT peptide array binding signal intensity (SpRvs167): 282
SPOT peptide array binding signal intensity (SpSla1-D1-D2): 1
SPOT peptide array binding signal intensity (SpSla1-D3): 21
